Reference: PubChem BioAssay
The source made the active and inactive calls.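 Rule for the calls, unless noted: active = fluorescence slope after compound addition differing from the mean of all screened samples at 99.7% confidence, in either direction; inactive = the rest.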

How the values were obtained:
[1] = inhibitors of TNFa-induced NFkB p65 translocation, primary screen, imaging, HUVEC, MLSMR starter and 10KST1 sets (AID 438;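 active = inhibition above 20% together with a positive visual image hit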;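 note: compound added about 3h40 before a 20 min TNFalpha stimulation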;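 for inhibition: signal is the nuclear over cytoplasmic p65 intensity ratio per well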); conditions: HUVEC TNFa-induced p65 nuclear translocation; cell count: measured here: nuclei count (cytotoxicity indicator), at 2.08 µM; inhibition: at 2 µM, stronger effect = higher value, 0% TNFa-plus-vehicle, 100% no-TNFa wells
[2] = reduction of polyQ htt aggregates in cells – imaging, exon1htt(103Q)mCFP cells, high-content imaging, primary screen (AID 483;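 active = visual image review flags a hit and inhibition of aggregation exceeds 20%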;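 note: compound exposure lasted 3 days before fixation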;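 for nuclei count: percent of the per-plate median nuclei count of sample wells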); conditions: exon1htt(103Q)mCFP cell line, aggregate imaging, at 2 µM; inhibition of aggregation: stronger effect = higher value; nuclei count: measured here: cell count, toxicity
[3] = endothelial E-selectin expression blockers – imaging, HUVEC, immunofluorescence, MLSMR starter and 10KST1 sets, primary screen (AID 487;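 active = visually confirmed hit in the image check and inhibition above 20%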;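 for inhibition: signal is fraction of cell area covered by stained E-selectin grains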;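 for nuclei count: 100% = median nuclei count of all wells on the same plate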); conditions: HUVEC TNFalpha-induced E-selectin immunofluorescence imaging, at 2 µM; inhibition: stronger effect = higher value; nuclei count: measured here: cell number, toxicity
[4] = target: Voltage-gated potassium channel subunit beta-2 (Rattus norvegicus) (UniProt P62483); test: inhibitors of rat Kvbeta2 reductase activity – biochemical, NADPH fluorescence, primary screen (AID 622;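 active = fluorescence slope higher than the sample average by over 3 SD, cut at about -0.22 in these data, passing the limit was not always enough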;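 note: slope of raw intensity against log time taken from 70 to 1610 s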); conditions: recombinant KvBeta, 4-cyanobenzaldehyde reduction, at 10 µM, stronger effect = higher value
[5] = target: Voltage-gated potassium channel subunit beta-2 (Rattus norvegicus) (UniProt P62483); test: enhancers of rat Kvbeta2 NADPH turnover – biochemical, NADPH fluorescence, primary screen (AID 623;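 active = NADPH fluorescence slope more negative than the mean of all samples by about 3 SD, 99.7% confidence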;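 note: fluorescence intensity change per second fitted from 20 to 320 s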); conditions: Recombinant KvBeta, NADPH fluorescence decrease slope, 10 min; at 10 µM; stronger effect = lower value
[6] = target: Alpha-2C adrenergic receptor (Homo sapiens) (UniProt P18825); test: compounds altering alpha2C-coupled GIRK flux – cell-based, HEK293 alpha2C/GIRK1/2, thallium flux, primary screen (AID 624); conditions: thallium flux BTC fluorescence, at 10 µM, actives lie on both sides;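 note: slope of fluorescence ratio to pre-addition baseline per second over 15 to 24 s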
[7] = blockers of RIG-like receptor reporter activation – cell-based, Sendai virus stimulus, luciferase, 10K MLSCN set, TLR/RLR signaling modifier project, primary screen (AID 602276;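 active = inhibition at or above 50% at 10 µM; inactive = inhibition below 50%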;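 note: firefly luciferase from ISG56 promoter only with Renilla not read in this screen; 0% = Sendai virus plus DMSO and 100% = medium plus DMSO without virus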); conditions: HEK293 RL24 IRF3 luciferase reporter, at 10 µM, stronger effect = higher value
[8] = TLR3 IRF3 reporter activation blockers – cell-based, poly I:C stimulus, luciferase, 10K MLSCN set, primary screen (AID 602277;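 active = inhibition of the reporter signal at or above 50%; inactive = inhibition below 50%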); conditions: HEK293-TLR3 RL24 IRF3 luciferase reporter, at 10 µM, stronger effect = higher value

Chain of Alpha-2C adrenergic receptor (Homo sapiens) (P18825 whole entry, looked up): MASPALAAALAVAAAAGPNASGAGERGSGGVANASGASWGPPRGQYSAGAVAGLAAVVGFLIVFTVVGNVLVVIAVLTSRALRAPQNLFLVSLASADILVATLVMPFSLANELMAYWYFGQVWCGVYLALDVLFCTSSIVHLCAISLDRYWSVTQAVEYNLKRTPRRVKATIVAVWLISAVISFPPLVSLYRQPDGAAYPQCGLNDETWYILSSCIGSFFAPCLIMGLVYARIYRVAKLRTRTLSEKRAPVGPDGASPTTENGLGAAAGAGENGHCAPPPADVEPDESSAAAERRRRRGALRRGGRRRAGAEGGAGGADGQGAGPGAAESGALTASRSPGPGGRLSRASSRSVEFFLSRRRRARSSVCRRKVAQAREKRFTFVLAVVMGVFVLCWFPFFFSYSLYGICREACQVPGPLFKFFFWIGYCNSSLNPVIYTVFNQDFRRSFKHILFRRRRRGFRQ
Chain of Voltage-gated potassium channel subunit beta-2 (Rattus norvegicus) (P62483 whole entry, looked up): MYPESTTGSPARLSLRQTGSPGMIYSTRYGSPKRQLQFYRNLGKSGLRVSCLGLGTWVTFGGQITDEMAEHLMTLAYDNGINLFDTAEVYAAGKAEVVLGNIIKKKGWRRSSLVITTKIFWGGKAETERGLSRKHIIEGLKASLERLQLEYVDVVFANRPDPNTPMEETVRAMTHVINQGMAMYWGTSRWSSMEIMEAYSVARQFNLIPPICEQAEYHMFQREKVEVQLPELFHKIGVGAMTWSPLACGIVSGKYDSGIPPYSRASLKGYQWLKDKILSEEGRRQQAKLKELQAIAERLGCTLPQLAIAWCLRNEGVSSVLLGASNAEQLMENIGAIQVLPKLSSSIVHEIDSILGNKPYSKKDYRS

Structure (SMILES) | cell count [1] | inhibition [1] | inhibition of aggregation [2] | nuclei count [2] | inhibition [3] | nuclei count [3] | fluorescence slope [4] | NADPH fluorescence slope [5] | slope [6] | inhibition [7] | inhibition [8]
O=C(O)CCn1[nH]c(=O)ccc1=O | 172 | 6.8% (inactive) | 37% (active) | 67.3% | -3% (inactive) | 84.3% | -0.562 (inactive) | 1.7e-06 (inactive) | 0.0053 (inactive) | 21.4% (inactive) | 18% (inactive)
O=C(COC(=O)C1CC(=O)N(c2ccccc2)C1)c1ccccc1 (stereo unspecified) | 603 | 2.4% (inactive) | -21% (inactive) | 99.9% | -21% (inactive) | 123% | -0.604 (inactive) | -2.9e-05 (inactive) | 0.00601 (inactive) | -13.2% (inactive) | -4.16% (inactive)
Cc1ccc(-c2csc3ncn(-n4c(C)ccc4C)c(=O)c23)o1 | 575 | 6.1% (inactive) | -0.6% (inactive) | 82.8% | 55.1% (active) | 66.1% | -0.468 (inactive) | 3.1e-05 (inactive) | 0.00663 (inactive) | -15.1% (inactive) | 12.5% (inactive)
O=S(=O)(Nc1ccc2c(c1)OCO2)c1ccc(Br)s1 | 285 | -5.5% (inactive) | 14.8% (inactive) | 92.9% | 8.4% (inactive) | 95.6% | -0.31 (inactive) | 1.5e-05 (inactive) | 0.00308 (inactive) | 0.155% (inactive) | -19.3% (inactive)
COc1ccc(Br)cc1S(=O)(=O)N1CC(C)OC(C)C1 (stereo unspecified) | 359 | 2.8% (inactive) | -12.3% (inactive) | 94% | -42.7% (inactive) | 104% | -0.429 (inactive) | 3.8e-05 (inactive) | 0.0065 (inactive) | -2.27% (inactive) | 9.82% (inactive)
CCOC(=O)c1cc(C)sc1N1C(=O)C2C3C=CC(C3)C2C1=O (stereo unspecified) | 223 | 3.3% (inactive) | -17.4% (inactive) | 97.5% | -37% (inactive) | 138% | -0.543 (inactive) | -8.1e-05 (inactive) | 0.00512 (inactive) | 16.2% (inactive) | 15.2% (inactive)
Cc1ccc(C)c(NC(=O)CC(NCCCN2CCOCC2)C(=O)O)c1 (stereo unspecified) | 494 | -13.6% (inactive) | 2.6% (inactive) | 71.5% | -34.4% (inactive) | 81.2% | -0.512 (inactive) | 3.9e-05 (inactive) | 0.00589 (inactive) | 19.6% (inactive) | 20.7% (inactive)
Cc1ccc(-n2nnnc2SCC(=O)Nc2c(C)n(C)n(-c3ccccc3)c2=O)cc1 | 637 | -1.1% (inactive) | 4.2% (inactive) | 91.4% | -18.7% (inactive) | 106% | -0.583 (inactive) | -1.3e-05 (inactive) | 0.00453 (inactive) | -6.61% (inactive) | -12.3% (inactive)
O=C(NC1CCCCC1)c1cc2nc(-c3ccco3)cc(C(F)(F)F)n2n1 | 455 | -5.7% (inactive) | 12.4% (inactive) | 92.7% | -46% (inactive) | 156% | -0.218 (inactive) | -5.6e-05 (inactive) | 0.00549 (inactive) | 10.5% (inactive) | 10.6% (inactive)
O=C(NCC1CCCO1)c1ccccc1-c1nc(-c2ccc(Cl)cc2)no1 (stereo unspecified) | 821 | -0.7% (inactive) | 1.8% (inactive) | 101% | -141% (inactive) | 122% | -0.483 (inactive) | 3.6e-05 (inactive) | 0.0055 (inactive) | -17.2% (inactive) | -4.71% (inactive)
C=Cn1nc(C)c2ccccc2c1=O | 655 | -2.6% (inactive) | 16.4% (inactive) | 114% | -27.2% (inactive) | 137% | -0.344 (inactive) | -2.7e-05 (inactive) | 0.00755 (inactive) | 3.73% (inactive) | 1.18% (inactive)
CCCCNc1cc(C)oc(=O)c1C(C)=O | 590 | 10.2% (inactive) | 11.4% (inactive) | 97.3% | -81% (inactive) | 123% | -0.443 (inactive) | 2e-05 (inactive) | 0.006 (inactive) | -0.373% (inactive) | 22.9% (inactive)
COc1cccc(CNC(=O)Cn2c(=O)oc3ccccc32)c1OC | 603 | -4% (inactive) | 2.6% (inactive) | 59.7% | -16.3% (inactive) | 88.3% | -0.53 (inactive) | -3.1e-05 (inactive) | 0.00743 (inactive) | 11.8% (inactive) | 31% (inactive)
CN(C)C(=O)N1CCC(C(=O)NC2CCCCCCC2)CC1 | 545 | 7.4% (inactive) | 36.8% (active) | 49.6% | -48.1% (inactive) | 106% | -0.381 (inactive) | -2.2e-05 (inactive) | 0.00533 (inactive) | 13% (inactive) | 18.9% (inactive)
Cc1ccc(S(=O)(=O)NC(C)C(=O)Nc2ccc(C(N)=O)cc2)cc1 (stereo unspecified) | 707 | 1.6% (inactive) | 1.1% (inactive) | 77.4% | -22.5% (inactive) | 105% | -0.521 (inactive) | 1.6e-05 (inactive) | 0.0049 (inactive) | -2.81% (inactive) | 2.56% (inactive)
O=C(Cn1nnc(-c2ccccc2)n1)Nc1ccccc1N1CCOCC1 | 584 | 3% (inactive) | 5.4% (inactive) | 63.9% | -16% (inactive) | 107% | -0.602 (inactive) | 2.3e-05 (inactive) | 0.0042 (inactive) | 14.7% (inactive) | 14.8% (inactive)
O=C(Nc1ccccc1)N1CCC(c2ccccc2)C1 (stereo unspecified) | 331 | 23.5% (inactive) | 3% (inactive) | 101% | 13.1% (inactive) | 103% | -0.481 (inactive) | -9.5e-06 (inactive) | 0.00694 (inactive) | -49.3% (inactive) | -82.3% (inactive)
CC1Cn2c(nnc2-c2ccc(F)cc2)S1 (stereo unspecified) | 741 | -17.7% (inactive) | -26.8% (inactive) | 119% | -40% (inactive) | 101% | -0.583 (inactive) | -2.2e-05 (inactive) | 0.00604 (inactive) | -1.17% (inactive) | 28.5% (inactive)
CCOC(=O)N1CCN(C(=O)CSc2nnc(-c3cc(OC)cc(OC)c3)o2)CC1 | 228 | 8.2% (inactive) | -10.3% (inactive) | 67.5% | -54.1% (inactive) | 99.6% | -0.398 (inactive) | -5.6e-05 (inactive) | 0.00254 (inactive) | 12.2% (inactive) | 29.1% (inactive)
CC(=O)c1cccc(S(=O)(=O)N2CCC(n3nnc4cc(F)ccc43)CC2)c1 | 598 | 2.7% (inactive) | 3.8% (inactive) | 90.5% | -14.7% (inactive) | 93.6% | -0.4 (inactive) | 2.2e-05 (inactive) | 0.00694 (inactive) | -0.237% (inactive) | 31.4% (inactive)
CCCCc1nccn1CCn1ccnc1CCCC | 514 | -5% (inactive) | 53.1% (active) | 75% | -75% (inactive) | 108% | -0.489 (inactive) | 1.9e-05 (inactive) | 0.00472 (inactive) | 26.7% (inactive) | 25.7% (inactive)
C=CCSc1nc2sc(C)c(C)c2c(=O)[nH]1 | 589 | 1.4% (inactive) | 10.2% (inactive) | 111% | 3.2% (inactive) | 107% | -0.563 (inactive) | -9.3e-06 (inactive) | 0.00785 (inactive) | -11.3% (inactive) | -3.55% (inactive)
Cc1cc(C(=O)NCc2cccnc2)n(-c2ccccc2)n1 | 613 | -0.9% (inactive) | -20.8% (inactive) | 103% | -82.8% (inactive) | 127% | -0.546 (inactive) | -1.4e-05 (inactive) | 0.00657 (inactive) | -0.216% (inactive) | 8.35% (inactive)
CCS(=O)(=O)N1CCCC(c2nc(-c3cccc(OC)c3)no2)C1 (stereo unspecified) | 730 | -52% (inactive) | -9.9% (inactive) | 92.1% | -66.1% (inactive) | 104% | -0.535 (inactive) | 1.2e-05 (inactive) | 0.00638 (inactive) | -28.7% (inactive) | -59.2% (inactive)
COc1ccc(-n2ncc3c(N4CCN(c5cccc(C)c5C)CC4)ncnc32)cc1 | 589 | -4.7% (inactive) | -12.6% (inactive) | 111% | -22% (inactive) | 105% | -0.566 (inactive) | -3.6e-05 (inactive) | 0.0072 (inactive) | 5.95% (inactive) | 27.1% (inactive)
C=CCSc1nc(N)c2c(C)c(C)sc2n1 | 419 | 3% (inactive) | 29.2% (inactive) | 91.8% | -20.5% (inactive) | 101% | -0.404 (inactive) | 1.5e-05 (inactive) | 0.000164 (inactive) | -7.96% (inactive) | -46.7% (inactive)
